Assays:
Test in all cases: DAPPL (digital affinity profiling via proximity ligation, sequencing); 10 mM Tris-HCl pH 7.5, 50 mM NaCl, 1 mM DTT, 4% glycerol, room temperature, 30 min; GST-TFs on glutathione beads, 16-mer random dsDNA library, 0.1% formaldehyde crosslink after washing; high values mean tight binding
Details in all cases: protein: recombinant; tags: N-terminal GST; dsDNA, one strand shown
ELK4 = biological target: T1, ELK4 (Homo sapiens, UniProt P28324-2 1-405)
T1 sequence: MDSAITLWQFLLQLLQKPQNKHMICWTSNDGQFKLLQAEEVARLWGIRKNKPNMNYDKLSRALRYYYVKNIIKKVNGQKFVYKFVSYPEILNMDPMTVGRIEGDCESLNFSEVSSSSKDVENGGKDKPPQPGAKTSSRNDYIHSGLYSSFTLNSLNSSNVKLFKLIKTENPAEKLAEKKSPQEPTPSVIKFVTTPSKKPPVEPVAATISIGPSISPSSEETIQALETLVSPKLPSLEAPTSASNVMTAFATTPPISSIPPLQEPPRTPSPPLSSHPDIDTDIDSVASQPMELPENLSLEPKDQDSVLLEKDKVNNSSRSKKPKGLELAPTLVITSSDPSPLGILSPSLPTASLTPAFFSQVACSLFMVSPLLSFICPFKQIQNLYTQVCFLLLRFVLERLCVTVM
How it was run: (§1)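 A tag-only sample was pooled with DNA-barcoded human transcription factors that had been expressed in yeast as GST fusions and captured on glutathione beads. The pools were incubated for 30 min at room temperature with 200 nmole of a random double-stranded 16-mer DNA library in Tris/NaCl/DTT/glycerol buffer, then washed, crosslinked with 0.1% formaldehyde, proximity-ligated (BsaI/T4 ligase, 1 h, 37 °C), PCR-amplified and sequenced on an Illumina NextSeq500. Binding signal is each hexamer's read frequency for a factor divided by its frequency for the tag-only sample.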

SPDEF = biological target: T2, SPDEF (Homo sapiens, UniProt O95238 1-335)
T2 sequence: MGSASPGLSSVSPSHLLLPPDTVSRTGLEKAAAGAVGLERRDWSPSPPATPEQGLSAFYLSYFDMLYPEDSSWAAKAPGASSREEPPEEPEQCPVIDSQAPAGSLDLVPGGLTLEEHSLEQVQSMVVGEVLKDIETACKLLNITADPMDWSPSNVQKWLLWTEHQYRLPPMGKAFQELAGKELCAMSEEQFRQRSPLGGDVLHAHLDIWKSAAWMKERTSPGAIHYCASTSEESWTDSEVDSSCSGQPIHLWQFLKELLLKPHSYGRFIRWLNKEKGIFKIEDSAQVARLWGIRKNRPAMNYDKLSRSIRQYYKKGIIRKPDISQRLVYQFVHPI
How it was run: as §1

ELF5 = biological target: T3, ELF5 (Homo sapiens, UniProt Q9UKW6-2 1-255)
T3 sequence: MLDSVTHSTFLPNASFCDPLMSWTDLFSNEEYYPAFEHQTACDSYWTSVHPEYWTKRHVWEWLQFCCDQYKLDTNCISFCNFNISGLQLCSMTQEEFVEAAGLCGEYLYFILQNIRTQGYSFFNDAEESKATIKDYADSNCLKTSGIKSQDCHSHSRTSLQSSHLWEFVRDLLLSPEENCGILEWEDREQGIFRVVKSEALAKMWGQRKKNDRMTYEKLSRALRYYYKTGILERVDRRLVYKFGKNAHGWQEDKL
How it was run: as §1

ELK3 = biological target: T4, ELK3 (Homo sapiens, UniProt P41970 1-407)
T4 sequence: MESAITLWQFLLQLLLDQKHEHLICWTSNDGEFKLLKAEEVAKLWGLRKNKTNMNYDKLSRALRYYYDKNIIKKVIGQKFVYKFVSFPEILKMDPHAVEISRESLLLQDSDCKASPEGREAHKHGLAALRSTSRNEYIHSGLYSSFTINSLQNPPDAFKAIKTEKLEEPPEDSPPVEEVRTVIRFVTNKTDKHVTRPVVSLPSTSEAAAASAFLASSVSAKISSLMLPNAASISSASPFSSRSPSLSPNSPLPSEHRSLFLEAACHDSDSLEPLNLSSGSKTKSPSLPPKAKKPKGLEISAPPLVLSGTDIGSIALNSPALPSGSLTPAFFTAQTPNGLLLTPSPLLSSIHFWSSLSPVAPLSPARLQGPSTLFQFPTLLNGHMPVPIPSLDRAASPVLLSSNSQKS
How it was run: as §1

CRX = CRX (Homo sapiens, UniProt O43186 1-299)
Chain of CRX (O43186 whole entry): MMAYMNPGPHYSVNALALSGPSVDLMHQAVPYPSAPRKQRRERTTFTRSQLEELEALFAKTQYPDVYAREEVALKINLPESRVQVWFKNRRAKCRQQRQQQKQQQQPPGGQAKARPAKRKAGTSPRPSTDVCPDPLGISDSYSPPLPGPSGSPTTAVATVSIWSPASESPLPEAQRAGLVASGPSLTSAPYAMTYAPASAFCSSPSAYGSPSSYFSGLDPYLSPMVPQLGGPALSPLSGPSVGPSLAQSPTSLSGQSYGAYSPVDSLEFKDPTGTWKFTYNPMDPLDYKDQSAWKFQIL
How it was run: as §1

In the case of TGCCCA, the binding signal (ELK4) is reported as 1.25 fold enrichment (6-mer frequency, TF over GST control), the binding signal (SPDEF) is reported as 1.12 fold enrichment (6-mer frequency, TF over GST control) and the binding signal (ELF5) is reported as 1.01 fold enrichment (6-mer frequency, TF over GST control).

In the case of ACAGCA, the binding signal (ELK3) is reported as 1.02 fold enrichment (6-mer frequency, TF over GST control) and the binding signal (ELK4) is reported as 1.02 fold enrichment (6-mer frequency, TF over GST control).

With TGTGCG the binding signal (ELK3) was 1.01 fold enrichment (6-mer frequency, TF over GST control), the binding signal (ELK4) was 1.14 fold enrichment (6-mer frequency, TF over GST control) and the binding signal (ELF5) was 1.07 fold enrichment (6-mer frequency, TF over GST control).

With CATGTT the binding signal (ELK4) was 1.1 fold enrichment (6-mer frequency, TF over GST control) and the binding signal (SPDEF) was 1.02 fold enrichment (6-mer frequency, TF over GST control).

For CATACA, the binding signal (ELK3) was 1.22 fold enrichment (6-mer frequency, TF over GST control), the binding signal (ELK4) was 1.06 fold enrichment (6-mer frequency, TF over GST control) and the binding signal (SPDEF) was 1.05 fold enrichment (6-mer frequency, TF over GST control).

ACCAAA was tested, and the binding signal (ELK4) was 1.02 fold enrichment (6-mer frequency, TF over GST control) and the binding signal (SPDEF) was 1.04 fold enrichment (6-mer frequency, TF over GST control).

For ACGACC, the binding signal (ELK3) was 1.31 fold enrichment (6-mer frequency, TF over GST control), the binding signal (ELK4) was 1.14 fold enrichment (6-mer frequency, TF over GST control) and the binding signal (SPDEF) was 1.2 fold enrichment (6-mer frequency, TF over GST control). The binding signal (ELF5) was 1.17 fold enrichment (6-mer frequency, TF over GST control).

In the case of GGTATC, the binding signal (ELK4) is reported as 1.13 fold enrichment (6-mer frequency, TF over GST control) and the binding signal (SPDEF) is reported as 1.33 fold enrichment (6-mer frequency, TF over GST control).

With TGATAC the binding signal (ELK3) was 1.08 fold enrichment (6-mer frequency, TF over GST control), the binding signal (ELK4) was 1.29 fold enrichment (6-mer frequency, TF over GST control) and the binding signal (CRX) was 1.1 fold enrichment (6-mer frequency, TF over GST control). For the same sequence, the binding signal (SPDEF) was 1.17 fold enrichment (6-mer frequency, TF over GST control) and the binding signal (ELF5) was 1.1 fold enrichment (6-mer frequency, TF over GST control).

For CATCAT, the binding signal (ELK4) was 1.11 fold enrichment (6-mer frequency, TF over GST control) and the binding signal (ELF5) was 1.07 fold enrichment (6-mer frequency, TF over GST control).

With CCAACC the binding signal (ELK3) was 1.06 fold enrichment (6-mer frequency, TF over GST control), the binding signal (ELK4) was 1.13 fold enrichment (6-mer frequency, TF over GST control) and the binding signal (SPDEF) was 1.11 fold enrichment (6-mer frequency, TF over GST control). The binding signal (ELF5) was 1.05 fold enrichment (6-mer frequency, TF over GST control).

With AAGGGC the binding signal (ELK3) was 1.18 fold enrichment (6-mer frequency, TF over GST control), the binding signal (ELK4) was 1.13 fold enrichment (6-mer frequency, TF over GST control) and the binding signal (SPDEF) was 1.07 fold enrichment (6-mer frequency, TF over GST control). The binding signal (ELF5) was 1.04 fold enrichment (6-mer frequency, TF over GST control).

In the case of GTACCC, the binding signal (ELK3) is reported as 1.12 fold enrichment (6-mer frequency, TF over GST control), the binding signal (ELK4) is reported as 1.17 fold enrichment (6-mer frequency, TF over GST control) and the binding signal (SPDEF) is reported as 1.14 fold enrichment (6-mer frequency, TF over GST control). The binding signal (ELF5) was 1.01 fold enrichment (6-mer frequency, TF over GST control).

For TGGCCG, the binding signal (ELK3) was 1.14 fold enrichment (6-mer frequency, TF over GST control) and the binding signal (ELK4) was 1.06 fold enrichment (6-mer frequency, TF over GST control).

In the case of TGGGGT, the binding signal (ELK3) is reported as 1.17 fold enrichment (6-mer frequency, TF over GST control), the binding signal (ELK4) is reported as 1.21 fold enrichment (6-mer frequency, TF over GST control) and the binding signal (SPDEF) is reported as 1.08 fold enrichment (6-mer frequency, TF over GST control). For the same sequence, the binding signal (ELF5) was 1.01 fold enrichment (6-mer frequency, TF over GST control).

In the case of GCCTGA, the binding signal (ELK4) is reported as 1.07 fold enrichment (6-mer frequency, TF over GST control) and the binding signal (ELF5) is reported as 1.05 fold enrichment (6-mer frequency, TF over GST control).

In the case of CGCCTG, the binding signal (ELK3) is reported as 1.06 fold enrichment (6-mer frequency, TF over GST control), the binding signal (ELK4) is reported as 1.17 fold enrichment (6-mer frequency, TF over GST control) and the binding signal (SPDEF) is reported as 1.03 fold enrichment (6-mer frequency, TF over GST control). For the same sequence, the binding signal (ELF5) was 1.12 fold enrichment (6-mer frequency, TF over GST control).

In the case of GTTGTT, the binding signal (ELK3) is reported as 1.1 fold enrichment (6-mer frequency, TF over GST control), the binding signal (ELK4) is reported as 1.33 fold enrichment (6-mer frequency, TF over GST control) and the binding signal (SPDEF) is reported as 1.12 fold enrichment (6-mer frequency, TF over GST control). For the same sequence, the binding signal (ELF5) was 1.19 fold enrichment (6-mer frequency, TF over GST control).

In the case of CATGAC, the binding signal (ELK3) is reported as 1.17 fold enrichment (6-mer frequency, TF over GST control), the binding signal (ELK4) is reported as 1.09 fold enrichment (6-mer frequency, TF over GST control) and the binding signal (SPDEF) is reported as 1.2 fold enrichment (6-mer frequency, TF over GST control). The binding signal (ELF5) was 1.12 fold enrichment (6-mer frequency, TF over GST control).

With CTGGGC the binding signal (ELK3) was 1.02 fold enrichment (6-mer frequency, TF over GST control), the binding signal (ELK4) was 1.11 fold enrichment (6-mer frequency, TF over GST control) and the binding signal (SPDEF) was 1 fold enrichment (6-mer frequency, TF over GST control).

CACGCA was tested, and the binding signal (ELK3) was 1.14 fold enrichment (6-mer frequency, TF over GST control) and the binding signal (ELK4) was 1.11 fold enrichment (6-mer frequency, TF over GST control).

GCTATC was tested, and the binding signal (ELK3) was 1.12 fold enrichment (6-mer frequency, TF over GST control), the binding signal (ELK4) was 1.13 fold enrichment (6-mer frequency, TF over GST control) and the binding signal (SPDEF) was 1.11 fold enrichment (6-mer frequency, TF over GST control). The binding signal (ELF5) was 1.04 fold enrichment (6-mer frequency, TF over GST control).

For ATGCCA, the binding signal (ELK4) was 1.02 fold enrichment (6-mer frequency, TF over GST control), the binding signal (SPDEF) was 1.04 fold enrichment (6-mer frequency, TF over GST control) and the binding signal (ELF5) was 1.01 fold enrichment (6-mer frequency, TF over GST control).

For GTTGAC, the binding signal (ELK3) was 1.2 fold enrichment (6-mer frequency, TF over GST control), the binding signal (ELK4) was 1.25 fold enrichment (6-mer frequency, TF over GST control) and the binding signal (SPDEF) was 1.07 fold enrichment (6-mer frequency, TF over GST control). For the same sequence, the binding signal (ELF5) was 1.07 fold enrichment (6-mer frequency, TF over GST control).

In the case of ACCATT, the binding signal (ELK3) is reported as 1.28 fold enrichment (6-mer frequency, TF over GST control), the binding signal (ELK4) is reported as 1.15 fold enrichment (6-mer frequency, TF over GST control) and the binding signal (SPDEF) is reported as 1 fold enrichment (6-mer frequency, TF over GST control). The binding signal (ELF5) was 1.15 fold enrichment (6-mer frequency, TF over GST control).

CGATGC was tested, and the binding signal (ELK4) was 1.07 fold enrichment (6-mer frequency, TF over GST control) and the binding signal (SPDEF) was 1.07 fold enrichment (6-mer frequency, TF over GST control).

For CATTGT, the binding signal (ELK3) was 1.08 fold enrichment (6-mer frequency, TF over GST control), the binding signal (ELK4) was 1.17 fold enrichment (6-mer frequency, TF over GST control) and the binding signal (SPDEF) was 1.11 fold enrichment (6-mer frequency, TF over GST control). The binding signal (ELF5) was 1.1 fold enrichment (6-mer frequency, TF over GST control).

In the case of CGTAGC, the binding signal (ELK4) is reported as 1.23 fold enrichment (6-mer frequency, TF over GST control) and the binding signal (ELF5) is reported as 1.05 fold enrichment (6-mer frequency, TF over GST control).

In the case of ATGCAG, the binding signal (ELK4) is reported as 1.15 fold enrichment (6-mer frequency, TF over GST control), the binding signal (SPDEF) is reported as 1.05 fold enrichment (6-mer frequency, TF over GST control) and the binding signal (ELF5) is reported as 1.06 fold enrichment (6-mer frequency, TF over GST control).

In the case of TATGTC, the binding signal (ELK3) is reported as 1.14 fold enrichment (6-mer frequency, TF over GST control), the binding signal (ELK4) is reported as 1.05 fold enrichment (6-mer frequency, TF over GST control) and the binding signal (SPDEF) is reported as 1.14 fold enrichment (6-mer frequency, TF over GST control). The binding signal (ELF5) was 1.05 fold enrichment (6-mer frequency, TF over GST control).

CCCTGA was tested, and the binding signal (ELK3) was 1.12 fold enrichment (6-mer frequency, TF over GST control), the binding signal (ELK4) was 1.1 fold enrichment (6-mer frequency, TF over GST control) and the binding signal (CRX) was 1.03 fold enrichment (6-mer frequency, TF over GST control). For the same sequence, the binding signal (ELF5) was 1.06 fold enrichment (6-mer frequency, TF over GST control).

With ACACGC the binding signal (ELK3) was 1.12 fold enrichment (6-mer frequency, TF over GST control), the binding signal (ELK4) was 1.26 fold enrichment (6-mer frequency, TF over GST control) and the binding signal (SPDEF) was 1.08 fold enrichment (6-mer frequency, TF over GST control). The binding signal (ELF5) was 1.02 fold enrichment (6-mer frequency, TF over GST control).
